Records with an inconclusive call do not appear. Unless noted, calls follow the shape of the dose curve; as a rule, active = well fitted curve in either direction with a large enough effect (not every such curve was filed as active); inconclusive = small, poorly fitted or top-dose-only effect, or another doubt; inactive = flat fitted curve, though single readings scatter.
Legend:
[1] = AP1 Signaling Pathway (AID 357); conditions: ME-180 AP-1-bla reporter, EGF-induced, beta-lactamase ratio, 5 h; at 17.2 µM (top of the series) unless noted;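 also: ME-180 reporter cells stimulated with EGF at its EC50 level; % is scaled to controls: 0 for no effect and ±100 for the full control effect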
Method in brief: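 A ratiometric CCF4 readout (405 nm excitation; 460 and 530 nm emission) quantified AP-1-driven beta-lactamase in ME-180 cells after 5 h with compound and EC50 EGF; AC50 values were derived for activators and inhibitors.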

[2] = Stat Signaling Pathway (AID 446); conditions: ME-180 (cervical carcinoma) SIE beta-lactamase reporter, IL-6 stimulated, 5 h; at 17.2 µM (top of the series) unless noted;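 also: ME-180 cervical cancer cells given 40 pM IL-6 alongside compound; SIE-controlled beta-lactamase reporter measured as 460/530 nm FRET emission ratio; % is scaled to controls: 0 for no effect and ±100 for the full control effect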
Method in brief: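 Compound effects on IL-6-induced STAT reporter activity were measured in ME-180 cells. After overnight culture, cells were co-treated with 40 pM IL-6 for 5 hrs before beta-lactamase substrate loading at room temperature.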

[3] = target: Glucocorticoid receptor (Homo sapiens) (UniProt P04150); experiment: GR-GFP Redistribution (AID 450;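 active = compounds whose dose series gives a full or clear partial fitted curve of increased nuclear translocation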; also: potency is read from the fitted curve at half-maximal effect); conditions: U2OS GR-GFP nuclear translocation, laser cytometry, 2 h; series mostly up to 20.6 µM
Sequence of Glucocorticoid receptor (Homo sapiens) (P04150 whole entry, looked up): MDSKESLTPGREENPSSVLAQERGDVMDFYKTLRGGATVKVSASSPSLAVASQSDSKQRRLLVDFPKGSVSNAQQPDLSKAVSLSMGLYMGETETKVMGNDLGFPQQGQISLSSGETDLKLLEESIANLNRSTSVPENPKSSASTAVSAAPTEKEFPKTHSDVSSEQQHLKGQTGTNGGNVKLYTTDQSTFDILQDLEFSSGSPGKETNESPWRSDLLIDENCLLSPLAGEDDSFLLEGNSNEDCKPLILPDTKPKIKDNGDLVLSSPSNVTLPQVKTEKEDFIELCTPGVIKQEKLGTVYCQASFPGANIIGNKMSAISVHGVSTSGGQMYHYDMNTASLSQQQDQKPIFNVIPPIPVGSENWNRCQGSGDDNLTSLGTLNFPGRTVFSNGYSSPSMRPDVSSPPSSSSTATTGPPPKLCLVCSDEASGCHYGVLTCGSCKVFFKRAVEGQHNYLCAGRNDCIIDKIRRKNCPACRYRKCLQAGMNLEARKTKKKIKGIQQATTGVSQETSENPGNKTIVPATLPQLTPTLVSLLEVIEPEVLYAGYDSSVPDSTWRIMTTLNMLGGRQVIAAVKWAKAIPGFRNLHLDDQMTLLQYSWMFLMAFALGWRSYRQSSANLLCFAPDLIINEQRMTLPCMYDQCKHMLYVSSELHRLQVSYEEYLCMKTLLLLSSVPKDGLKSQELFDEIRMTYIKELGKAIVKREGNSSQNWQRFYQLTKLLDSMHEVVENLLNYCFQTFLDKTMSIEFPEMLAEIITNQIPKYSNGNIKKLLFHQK

CCOC(=O)C1CCN(c2nc3ccccc3nc2C(C#N)C(=O)OC(C)COC)CC1 (stereo unspecified)
inactive: activity change, negative = inhibition [1] -6.33% | activity, negative = inhibition [2] -12.7% | Potency [3] > 20.6 µM

N#Cc1nc(COc2ccc(Cl)cc2)oc1N1CCN(Cc2ccccc2)CC1
inactive: activity change, negative = inhibition [1] -16.3% | activity, negative = inhibition [2] 4.41% | Potency [3] > 20.6 µM

Cc1nnc2n(C3CCCCC3)c(=O)c3c4c(sc3n12)COC(C)(C)C4
inactive: activity change, negative = inhibition [1] 4.48% | activity, negative = inhibition [2] 0.172% | Potency [3] > 20.6 µM

CC(C)CNC(=O)c1c(N)n(/N=C/c2ccccn2)c2nc3ccccc3nc12
inactive: activity change, negative = inhibition [1] 14.9% | activity, negative = inhibition [2] 9.58% | Potency [3] > 20.6 µM

CCOc1cccc(-c2nnc3sc(-c4cc(OC)c(OC)c(OC)c4)nn23)c1
inactive: activity change, negative = inhibition [1] 3.58% | activity, negative = inhibition [2] -10.4% | Potency [3] > 20.6 µM

Cc1ccc2c(c1)[C@@H]1CN(C)CC[C@@H]1N2S(=O)(=O)c1ccc(F)cc1
inactive: activity change, negative = inhibition [1] 12.8% | activity, negative = inhibition [2] 5.84% | Potency [3] > 20.6 µM

CCCCCn1c2nc3ccccc3nc2c2c(=O)n(CC(C)C)cnc21
inactive: activity change, negative = inhibition [1] 2.71% | activity, negative = inhibition [2] -12.9% | Potency [3] > 20.6 µM

C[C@]12CC[C@@H]3c4ccc(O)cc4C(=O)C[C@H]3[C@@H]1CC[C@@H]2O
inactive: activity change, negative = inhibition [1] 0.317% | activity, negative = inhibition [2] -2.37% | Potency [3] > 20.6 µM

CC(=O)OCC(=O)[C@@]1(O)CC[C@H]2[C@@H]3CCC4=CC(=O)CC[C@]4(C)[C@H]3[C@@H](O)C[C@@]21C
inactive: activity change, negative = inhibition [1] 11.1% | activity, negative = inhibition [2] -11.6% | Potency [3] > 20.6 µM

CN1CC2(C)CN(C(c3ccccc3)c3ccccc3)CC(C)(C1)C2O (stereo unspecified)
inactive: activity change, negative = inhibition [1] 14.1% | activity, negative = inhibition [2] 2.94% | Potency [3] > 20.6 µM

O=C(NCCN1CCOCC1)c1ccc(=O)oc1
inactive: activity change, negative = inhibition [1] 4.3% | activity, negative = inhibition [2] 4.33% | Potency [3] > 20.6 µM

CCOC(=O)c1ccc(N2C(=O)CC(Sc3nnc(C)s3)C2=O)cc1 (stereo unspecified)
inactive: activity change, negative = inhibition [1] 6.1% | activity, negative = inhibition [2] 1.82% | Potency [3] > 20.6 µM

COC(=O)CN(c1nc(C)c(Br)c(OC)n1)S(=O)(=O)c1ccc(C)cc1
inactive: activity change, negative = inhibition [1] -6.01% | activity, negative = inhibition [2] 7.73% | Potency [3] > 20.6 µM

CCCCn1c(O)c(C=NCCCN(C)C)c(=O)[nH]c1=O
inactive: activity change, negative = inhibition [1] -1.31% | activity, negative = inhibition [2] 3.99% | Potency [3] > 20.6 µM

Cn1ccnc1C(O)c1ccc(OCc2ccccc2)cc1 (stereo unspecified)
inactive: activity change, negative = inhibition [1] -6.56% | activity, negative = inhibition [2] 2.08% | Potency [3] > 20.6 µM

CCCSc1nc(N2CCOCC2)c2c(c1C#N)CCCC2
inactive: activity change, negative = inhibition [1] 20.8% | activity, negative = inhibition [2] -3.09% | Potency [3] > 20.6 µM

CCC1CCCCN1c1nc(-c2ccncc2)nc2ccccc12 (stereo unspecified)
inactive: activity change, negative = inhibition [1] -20.7% | activity, negative = inhibition [2] -2.48% | Potency [3] > 20.6 µM

Cc1ccc(CNc2oc(COc3ccccc3Cl)nc2C#N)cc1
inactive: activity change, negative = inhibition [1] 39.1% | activity, negative = inhibition [2] -8.99% | Potency [3] > 20.6 µM

COc1cc(/C=N/O)ccc1OCc1ccc(C(=O)O)cc1
inactive: activity change, negative = inhibition [1] -13.9% | activity, negative = inhibition [2] -11.7% | Potency [3] > 20.6 µM

CC1(C)Cc2[nH]c(=S)c(C#N)cc2CO1
inactive: activity change, negative = inhibition [1] 8.31% | activity, negative = inhibition [2] 27.9% | Potency [3] > 20.6 µM

O=C(CSc1nc2ccccc2c(=O)n1CC1CCCCC1)N1CCOCC1
inactive: activity change, negative = inhibition [1] -23.4% | activity, negative = inhibition [2] -21.6% | Potency [3] > 20.6 µM

COC(=O)c1c(NC(=O)c2nn(C)cc2Cl)sc2c1CCCC2
inactive: activity change, negative = inhibition [1] -24.3% | activity, negative = inhibition [2] -10.7% | Potency [3] > 20.6 µM

Cc1cc(C)n(C2CCCCC2OC(=O)c2ccccc2)n1 (stereo unspecified)
inactive: activity change, negative = inhibition [1] 7.47% | activity, negative = inhibition [2] 3.83% | Potency [3] > 20.6 µM

CC(C)C(=O)N1CCN(c2nc(-c3ccccc3)c3c(c2C#N)CC(C)(C)OC3)CC1
inactive: activity change, negative = inhibition [1] -2.44% | activity, negative = inhibition [2] 9.79% | Potency [3] > 20.6 µM

COCCN(Cc1ccccc1)P(=O)(O)c1ccccc1OCC(=O)O
inactive: activity change, negative = inhibition [1] -2.92% | activity, negative = inhibition [2] 2.47% | Potency [3] > 20.6 µM

c1ccc(N2CCN(c3nc(NCc4ccco4)c4ccccc4n3)CC2)cc1
inactive: activity change, negative = inhibition [1] -16.8% | activity, negative = inhibition [2] -28% | Potency [3] > 20.6 µM

CCOP(=O)(c1ccccc1)c1nc(-c2ccccc2C)oc1N1CCCCC1 (stereo unspecified)
inactive: activity change, negative = inhibition [1] -1.96% | activity, negative = inhibition [2] 0.694% | Potency [3] > 20.6 µM

Cc1c(C)c2cc(Cl)c(O)c(CN3CCCC(C)C3)c2oc1=O (stereo unspecified)
inactive: activity change, negative = inhibition [1] 14.1% | activity, negative = inhibition [2] -3.87% | Potency [3] > 20.6 µM

O=C(NCc1ccco1)c1cnn2c(C(F)(F)F)cc(-c3ccco3)nc12
inactive: activity change, negative = inhibition [1] -3.32% | activity, negative = inhibition [2] 10.1% | Potency [3] > 20.6 µM

CCCn1c(SCC#N)nc2c(c1=O)C1(CCCC1)Cc1ccccc1-2
inactive: activity change, negative = inhibition [1] 13.8% | activity, negative = inhibition [2] 2.26% | Potency [3] > 20.6 µM

CCCCNC1=C(Br)C(=O)CC(C)(C)C1
inactive: activity change, negative = inhibition [1] 4.07% | activity, negative = inhibition [2] -6.99% | Potency [3] > 20.6 µM

Cc1cc(C)n(-c2nnc(C)n2/N=C/c2ccccc2F)n1
inactive: activity change, negative = inhibition [1] 8.65% | activity, negative = inhibition [2] 18% | Potency [3] > 20.6 µM

Nc1ccc2c(c1)N1CCN=C1S2
inactive: activity change, negative = inhibition [1] -0.461% | activity, negative = inhibition [2] 8.4% | Potency [3] > 20.6 µM

Cc1cc2c(c(=O)n1Cc1ccccn1)C(c1ccc3c(c1)OCO3)C(C#N)=C(N)O2 (stereo unspecified)
inactive: activity change, negative = inhibition [1] -7.52% | activity, negative = inhibition [2] -11.7% | Potency [3] > 20.6 µM

Cn1c(N2CCOCC2)nc2c1c(=O)n(Cc1ccc(Cl)cc1)c(=O)n2C
inactive: activity change, negative = inhibition [1] 1.13% | activity, negative = inhibition [2] 23.9% | Potency [3] > 20.6 µM

O=C(CCN1C(=O)c2ccccc2C1=O)OCN1C(=O)c2ccccc2C1=O
inactive: activity change, negative = inhibition [1] 5.65% | activity, negative = inhibition [2] -0.962% | Potency [3] > 20.6 µM

O=C(NC1CCCCC1)N1CCSC1=Nc1ccccc1
inactive: activity change, negative = inhibition [1] 4.48% | activity, negative = inhibition [2] -11.7% | Potency [3] > 20.6 µM

CN1C2C=C3C(C#N)=C(N)C(C#N)(C#N)[C@@H](c4ccc(Cl)cc4)[C@@H]3C1CC2 (stereo partly specified)
inactive: activity change, negative = inhibition [1] -8.82% | activity, negative = inhibition [2] 5.5% | Potency [3] > 20.6 µM

Cc1c(O)c(CN2CCCC2)cc2c1oc(=O)c1ccccc12
inactive: activity change, negative = inhibition [1] 4.42% | activity, negative = inhibition [2] -9.48% | Potency [3] > 20.6 µM

CCN(CC)CCCn1c(C)cc2c(c1=O)C(c1cccc(Cl)c1)C(C#N)=C(N)O2 (stereo unspecified)
inactive: activity change, negative = inhibition [1] -4.22% | activity, negative = inhibition [2] -2.98% | Potency [3] > 20.6 µM

COc1cc2c(C(=O)N3CCN(c4ccccc4)CC3)c(C)oc2cc1Br
inactive: activity change, negative = inhibition [1] 3.59% | activity, negative = inhibition [2] -12.8% | Potency [3] > 20.6 µM

COc1ccc(OC)c(NS(=O)(=O)c2ccc(N3CCCC3=O)cc2)c1
inactive: activity change, negative = inhibition [1] 18.1% | activity, negative = inhibition [2] 11.3% | Potency [3] > 20.6 µM

CCC1(C)Cc2c(sc3c2c(=O)n(C)c2nnc(SCc4ccccc4)n32)CO1 (stereo unspecified)
inactive: activity change, negative = inhibition [1] -2.66% | activity, negative = inhibition [2] 1.36% | Potency [3] > 20.6 µM

CCOC(=O)c1[nH]c2ccc(Br)cc2c1NC(=O)CNC
inactive: activity change, negative = inhibition [1] 18.8% | activity, negative = inhibition [2] -1.05% | Potency [3] > 20.6 µM

CCCCOc1ccc(C(=O)OC2CC(C)N(C)CC2C)cc1 (stereo unspecified)
inactive: activity change, negative = inhibition [1] 5.59% | activity, negative = inhibition [2] 1.35% | Potency [3] > 20.6 µM

Cc1ccc(-n2ncc3c(N4CCC(C(N)=O)CC4)ncnc32)c(C)c1
inactive: activity change, negative = inhibition [1] 5.42% | activity, negative = inhibition [2] -2.42% | Potency [3] > 20.6 µM

Cc1[nH]nc2c1C(CCc1ccccc1)C(C#N)=C(N)O2 (stereo unspecified)
inactive: activity change, negative = inhibition [1] -6.35% | activity, negative = inhibition [2] -1.82% | Potency [3] > 20.6 µM

COc1ccc(Cn2c(=O)c3c(nc(NCCO)n3C)n(C)c2=O)cc1
inactive: activity change, negative = inhibition [1] 1.13% | activity, negative = inhibition [2] -24.4% | Potency [3] > 20.6 µM

CCC1(C)Cc2c(sc3c2c(=O)n(C)c2nnc(SCC(=O)c4ccc(Cl)cc4)n32)CO1 (stereo unspecified)
inactive: activity change, negative = inhibition [1] -5.39% | activity, negative = inhibition [2] -5.38% | Potency [3] > 20.6 µM

CC(=O)Nc1ccc(-c2cc3ccccc3o2)cc1
inactive: activity change, negative = inhibition [1] -10.3% | activity, negative = inhibition [2] -0.606% | Potency [3] > 20.6 µM

CC(C)c1nc(NCCN2CCOCC2)c(C#N)c2c1COC(C)(C)C2
inactive: activity change, negative = inhibition [1] -27% | activity, negative = inhibition [2] -1.06% | Potency [3] > 20.6 µM

CCOC(=O)CSC1=C(C#N)C(=O)NC2(CCCCC2)S1
inactive: activity change, negative = inhibition [1] -9.68% | activity, negative = inhibition [2] 8.1% | Potency [3] > 20.6 µM
